# Compound activity from PubChem.
# This is one part of a sample in which hits are shown more often than they occur.
# TbPYK inhibitor = inhibitors of Trypanosoma brucei pyruvate kinase; Potency, µM (highest dose often 76.8 µM), usual class: inhibitors; 410,000 compounds, 0.12% hits; Q57TT1; TbPYK enzyme, Kinase-Glo Plus ATP luminescence, 45 min; note: nearly all actives have a fitted effect of over 50% in size
#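 ADP (130 uM final) triggers the TbPYK reaction after compound addition; incubation is 45 min at room temperature. Kinase-Glo Plus is then added and luminescence imaged. Normalized data are fitted to concentration-effect curves.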
# Cycloheximide cs = counter-screen for Shiga toxin inhibitors: cycloheximide protein synthesis inhibition. cell reporter, cycloheximide protein synthesis inhibition counterscreen. max response, %. 300,000 compounds, 12% hits. AID 2314; in the data active = max response mostly above about 13%, no sharp cut-off; inactive = mostly below about 14%; note: read at 38.3 µM for the half of the compounds with a filed dose
# FBPA Giardia inh = inhibitors of Giardia lamblia fructose-1,6-bisphosphate aldolase. A8B2U2. purified Giardia FBPA. 290,000 compounds, 0.71% hits. Potency, µM (titrated, usually from 59.6 µM), actives largely listed as inhibitors. AID 2451; note: nearly all actives have a fitted effect of over 55% in size
# Target sequence (A8B2U2 whole entry, looked up): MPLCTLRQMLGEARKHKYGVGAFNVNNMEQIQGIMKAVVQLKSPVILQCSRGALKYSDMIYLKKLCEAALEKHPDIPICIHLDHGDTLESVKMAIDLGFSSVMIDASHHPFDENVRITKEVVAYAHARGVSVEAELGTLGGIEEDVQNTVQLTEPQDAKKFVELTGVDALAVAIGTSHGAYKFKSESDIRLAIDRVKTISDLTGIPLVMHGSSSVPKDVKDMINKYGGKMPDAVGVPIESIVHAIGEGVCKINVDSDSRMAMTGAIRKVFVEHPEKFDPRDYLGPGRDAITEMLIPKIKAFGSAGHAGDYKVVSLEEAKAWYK
#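 Giardia FBPA (40 nM reagent) was preincubated 10 min at RT with compound (up to 57.5 uM final), then substrate plus GAPDH/TPI/NAD/arsenate coupling system with diaphorase/resazurin was added; resorufin fluorescence (525/598 nm) was read after 20 min.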
# LmPK inh = LmPK (Leishmania mexicana) enzyme inhibition; AID 1721; purified LmPK, Kinase-Glo ATP luminescence, 1 h; 290,000 compounds, 0.37% hits; Q27686; Potency, µM (titrated, usually from 57.5 µM), most hits filed as inhibitors
#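 Screened at intermediate enzyme activity to detect both inhibitors and activators: LmPK at 0.1 nM, with a 0.5 nM enzyme column as activation reference. PEP 0.5 mM, ADP 0.1 mM; ATP detected by luminescence after 1 h.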
# Shiga toxin inh = inhibitors of Shiga toxin in Vero cells | 290,000 compounds, 9.2% hits | inhibition, % at 38.7 µM | Vero cells, Shiga toxin protein synthesis inhibition reporter; in the data active = inhibition mostly above about 28%, no sharp cut-off; inactive = mostly below about 43%
# Sm TGR inh = S. mansoni TGR enzyme inhibition. Q962Y6. purified TGR, DTNB reduction, TNB absorbance 405 nm. Potency, µM (highest dose often 114 µM), usual class: inhibitors. 360,000 compounds, 3% hits; note: nearly all actives have a fitted effect of over 60% in size
#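 TGR 20 nM + NADPH 100 uM (dispensed conc.), cpd preinc 15 min RT; start with NADPH (500 uM addition) then DTNB (15 mM addition). Kinetic TNB absorbance, 405 nm filter. Four-parameter Hill fit across titration.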
# Numbers stand for hits; 0 = inactive; ? = inconclusive; - = not tested or not shown. Unless noted, calls come from the whole dose curve; as a rule, active = well fitted curve in the direction sought with a large enough effect; inconclusive = small, poorly fitted or top-dose-only effect, or another doubt; inactive = no such curve, though single readings can be large; an effect the other way counts as inactive or inconclusive.
SMILES,TbPYK inhibitor,Cycloheximide cs,FBPA Giardia inh,LmPK inh,Shiga toxin inh,Sm TGR inh
CC(=O)Nc1cccc(OC(=O)c2ccoc2C)c1,0,9.7,?,0,0,0
O=C1C(=O)N(Cc2ccco2)C(c2cccc(Cl)c2)/C1=C(\O)c1ccc2c(c1)OCCO2 (stereo not drawn),0,0,0,0,0,35µM
CCCOc1ccc(N2C(=O)CC(N3CCN(c4nc5ccccc5s4)CC3)C2=O)cc1 (stereo not drawn),0,0,?,0,0,40µM
COc1cc(OC)nc(NC(=O)CSc2nc3ccccc3o2)n1,0,0,0,0,0,0
CC[C@@H](C(=O)[C@@H](C)[C@@H](O)[C@H](C)CCc1ccc(C)c(O)c1C(=O)O)C1O[C@](CC)(C2CC[C@](O)(CC)[C@H](C)O2)C[C@@H]1C (stereo partly drawn),-,0,0,-,0,-
COc1ccc(NC(=O)CN(Cc2ccccc2)S(=O)(=O)c2ccc3nc(C)sc3c2)cc1,0,-,-,-,-,0
CCOc1ccc2nc(NC(=O)CSC3=NCCS3)sc2c1,0,0,0,0,0,0
COc1ccccc1C(=O)N(Cc1ccco1)C1CCS(=O)(=O)C1 (stereo not drawn),0,0,0,0,0,35.5µM
O=C(CSc1nc2c([nH]c3ccccc32)c(=O)n1-c1ccccc1)Nc1ccc2c(c1)OCCO2,0,-,-,-,-,0
COc1ccc2oc(C(=O)N3CCN(C(=O)c4ccco4)CC3)c(C)c2c1,0,-,-,-,-,50.1µM
Cc1cc(C)nc(SC2CC(=O)N(c3ccc(Br)cc3)C2=O)n1 (stereo not drawn),0,0,0,0,0,50µM
CO[C@H]1[C@@H](O)[C@H](N)[C@@H](O[C@H]2O[C@@H]([C@H](C)N)CC[C@H]2N)[C@H](O)[C@@H]1N(C)C(=O)CN,0,-,-,-,-,-
CC(C)(C)OC(=O)C[C@@H]1C/C=C\C[C@@H](CC(=O)N(CCO)Cc2ccccc2)C(=O)N[C@@H](c2ccccc2)COC1=O,0,-,-,-,-,-
CCC1(c2ccc(Cl)cc2)NC(=S)N(c2ccccc2)N1 (stereo not drawn),0,14,0,0,0,0
CCc1nn(CCCC(=O)NC2CCCCC2C)c(=O)c2cc3occc3n12 (stereo not drawn),0,-,-,-,-,-
C#CCN(CC=C)C(=O)c1ccc2nc(C3CCCCC3)oc2c1,0,19,0,0,0,0
N#Cc1cc2c(nc1SC1CC(=O)N(c3ccccc3)C1=O)CCC2 (stereo not drawn),0,83,0,0,115,0
Cc1ccc(-c2noc(C3CCN(S(C)(=O)=O)CC3)n2)o1,0,20,0,0,80,0
O=C(Nc1ccccc1Cl)c1cnccn1,0,0,0,0,0,0
CN1CCN(Cc2c(O)ccc3c(-c4ccccc4)cc(=O)oc23)CC1,0,0,0,0,0,32µM
N/C(CN1CCSCC1)=N\OCc1c(F)cccc1Cl,0,0,0,0,49,0
O=C1NC(=O)N(Cc2cccs2)C(=O)/C1=C/c1ccc(N2CCOCC2)cc1,?,0,0,0,0,?
CCOc1ccccc1NC(=O)[C@@H](NC(=O)c1ccccc1F)C(C)C,0,0,0,0,0,0
Cc1ccc(C)c(NC(=S)N2CCCCCC2)c1,0,0,0,0,0,0
Cc1cc(C(C)(C)C)ccc1NC(=O)CC(C)(C)CC(=O)O,0,49.0,0,0,82.1,0
SMILES,TbPYK inhibitor,Cycloheximide cs,FBPA Giardia inh,LmPK inh,Shiga toxin inh,Sm TGR inh
Cc1cc(NCCCn2ccnc2)n2nc(C)c(-c3ccccc3)c2n1,0,44,0,0,0,0
N/C(=N\OC(=O)c1ccccc1Cl)c1cccc([N+](=O)[O-])c1,0,37.2,0,0,52.2,0
CC(C)C[C@H](NC(=O)[C@H](CC(C)C)NC(=O)[C@@H](Cc1c[nH]c2ccccc12)NC(=O)[C@H](Cc1ccccc1)NC(=O)[C@@H](Cc1c[nH]c2ccccc12)NC(=O)[C@H](CCC(N)=O)NC(=O)[C@H](CCC(N)=O)NC(=O)[C@@H]1CCCN1C(=O)[C@H](CCCCN)NC(=O)[C@@H]1CCCN1C(=O)[C@@H](CCCNC(=N)N)NC(=O)[C@@H]1CCCN1C(=O)CNC(=O)[C@H](CC(C)C)NC(=O)[C@H](CC(C)C)NC(=O)[C@H](Cc1ccc(O)cc1)NC(=O)CNC(=O)[C@H](C)NC(=O)[C@H](CO)NC(=O)[C@H](CC(N)=O)NC(=O)[C@H](CC(C)C)NC(=O)[C@@H](NC(=O)[C@H](Cc1c[nH]c2ccccc12)NC(=O)CN)[C@@H](C)O)C(N)=O,-,0,0,-,0,-
CCOc1cccc(CNc2ccc(O)cc2)c1OCc1ccc(Cl)cc1Cl,?,0,12.6µM,0,0,?
O=C(COc1ccccc1Cl)Nc1cccnc1,0,40,0,0,73,0
O=[N+]([O-])c1cccc(-c2nc(-c3ccccc3)no2)c1,0,0,0,0,49,0
CCOc1ccc(-n2c(=O)c3c4c(sc3n(CC(=O)NC(C)CC)c2=O)CCCC4)cc1 (stereo not drawn),0,-,-,-,-,0
CC1(CCc2ccccc2)NC(=O)N(CC(=O)N2CCc3ccccc32)C1=O (stereo not drawn),0,-,-,-,-,-
N/C(=N\OC(=O)c1ccc(=O)n(Cc2ccc(Cl)cc2)c1)c1ccccn1,0,0,0,0,0,0
Cc1cc(F)ccc1NC(=O)Cn1cc(S(=O)(=O)NC(C)C)c(S(=O)(=O)NC(C)C)c1,0,-,-,-,-,0
COc1cc(C2/C(=C(/O)c3ccc(OCC(C)C)cc3)C(=O)C(=O)N2CCN(C)C)ccc1O (stereo not drawn),0,0,0,0,0,44.7µM
